This excerpt belongs to a sample that is enriched for hits.
MBNL1 CUG block – qHTS Assay for Inhibitors of MBNL1-poly(CUG) RNA binding; TR-FRET MBNL1-His/biotin-(CUG)12 binding, 665/545 ratio; Potency, µM (doses to about 57.5 µM), most hits filed as inhibitors; 280,000 compounds, 0.036% hits; AID 2675, 2010; active = well fitted inhibition curve with a large enough effect in the signal ratio, with a control signal flat, not every such curve was filed as active; inconclusive = small, poorly fitted or top-dose-only effect, or effect the other way, or a change in a side signal; inactive = no such curve, though single readings can be large or run the other way; the % refers to the signal ratio
Target sequence (Q9NR56 whole entry, looked up): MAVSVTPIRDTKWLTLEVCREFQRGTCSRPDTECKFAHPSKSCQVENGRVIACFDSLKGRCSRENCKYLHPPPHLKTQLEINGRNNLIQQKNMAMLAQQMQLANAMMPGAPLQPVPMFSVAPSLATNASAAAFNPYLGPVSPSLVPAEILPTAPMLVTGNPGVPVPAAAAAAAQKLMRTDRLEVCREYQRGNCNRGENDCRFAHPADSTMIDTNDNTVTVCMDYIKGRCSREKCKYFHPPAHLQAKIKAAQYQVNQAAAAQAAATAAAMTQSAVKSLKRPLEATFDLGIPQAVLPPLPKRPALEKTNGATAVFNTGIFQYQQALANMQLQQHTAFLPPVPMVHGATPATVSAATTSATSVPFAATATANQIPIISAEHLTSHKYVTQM
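Compounds (final 92 nM to 58 uM) are added to His-tagged MBNL1 and biotin-(CUG)12, then terbium anti-His antibody and streptavidin-XL665 (5 nM final). After 60 min at room temperature, the 665/545 nm ratio is read.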
IMPase Li cell – qHTS Assay for Identifying the Cell-Membrane Permeable IMPase Inhibitors: Potentiation with Lithium; CHO-M1 cells, IP1 TR-FRET (IP-One), carbachol + lithium; AID 1457, 2008; Potency, µM (titrated, usually from 59.4 µM), actives largely listed as inhibitors; 210,000 compounds, 0.35% hits;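 also: IP1 builds up when IMPase is blocked and the TR-FRET signal falls; nearly all actives have a fitted effect of over 50% in size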
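CHO-M1, 2000 cells/well, 16–30 h culture; cpd + low Li+, 30 min 37C; lysis with d2-IP1/Eu-anti-IP1 Ab, 10 min RT; TR-FRET 665/620 ratio and 620 channel; AC50 via Hill.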
GoLoco inh red – qHTS Assay for Inhibitors of RGS12 GoLoco Motif Activity (Red Fluorophore) | Guanine nucleotide-binding protein G(i) subunit alpha-1 (Homo sapiens), P63096 | Gai1:RGS12 GoLoco peptide FP, rhodamine, 10 min | Potency, µM (doses to about 61.6 µM), hits mostly inhibitors | 230,000 compounds, 0.44% hits | AID 880, 2007; active = well fitted inhibition curve with a large enough effect, not every such curve was filed as active; inactive = no such curve, though single readings can be large or run the other way; also: nearly all actives have a fitted effect of over 30% in size
Tb PFK inh-1 – qHTS Assay to Find Inhibitors of T. brucei phosphofructokinase | T. brucei PFK, ADP-Glo luminescence | ATP-dependent 6-phosphofructokinase (Trypanosoma brucei brucei), O15648 | 330,000 compounds, 0.17% hits | Potency, µM (doses to about 57.5 µM), actives largely listed as inhibitors; also: nearly all actives have a fitted effect of over 60% in size
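Luminescent ADP detection (ADP-Glo, two-step: ATP depletion then ADP-to-ATP conversion for luciferase) reported PFK activity after 45 min room-temperature reaction of 1.25 nM enzyme with 0.5 mM F6P and 0.1 mM ATP at pH 8.0.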
NPSR antag – qHTS Assay for Antagonists of the Neuropeptide S Receptor: cAMP Signal Transduction. CHO-NPSR cells, cAMP TR-FRET, antagonist mode. AID 1461, 2008. 220,000 compounds, 1% hits. Potency, µM (doses to about 38.3 µM), most hits filed as inhibitors; also: nearly all actives have a fitted effect of over 50% in size
Target sequence (Q6W5P4 whole entry, looked up): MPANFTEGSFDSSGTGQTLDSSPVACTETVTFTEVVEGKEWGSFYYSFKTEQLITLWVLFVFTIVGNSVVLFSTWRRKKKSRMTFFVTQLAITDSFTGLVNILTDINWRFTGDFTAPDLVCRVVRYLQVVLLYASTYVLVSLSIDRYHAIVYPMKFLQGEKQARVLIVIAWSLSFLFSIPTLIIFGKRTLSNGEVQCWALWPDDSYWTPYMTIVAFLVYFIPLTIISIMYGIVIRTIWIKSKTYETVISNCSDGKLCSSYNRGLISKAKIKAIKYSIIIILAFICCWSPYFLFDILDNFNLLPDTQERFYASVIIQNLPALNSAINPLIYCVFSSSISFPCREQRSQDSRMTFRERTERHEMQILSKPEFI
Tb PFK KinaseGlo – Tb PFK orthogonal confirmatory assay using ATP depletion (Kinase-Glo Plus) as an alternative measure of Tb PFK activity: Hit Validation; shares compounds with Tb PFK inh-1; Tb PFK enzyme, ATP depletion, Kinase-Glo Plus luminescence; Potency, µM (doses to about 57.5 µM); 1,100 compounds, 47% hits; calls by dose curve; also: nearly all actives have a fitted effect of over 60% in size
Tb PFK inh-2 – Inhibitors of T. brucei phosphofructokinase: Hit Validation; Potency, µM (highest dose often 57.5 µM), hits mostly inhibitors; shares compounds with Tb PFK inh-1; 1,100 compounds, 41% hits; purified T. brucei PFK, ADP-Glo luminescence, 45 min; also: nearly all actives have a fitted effect of over 60% in size
Numbers stand for hits; . = inactive; ? = inconclusive; / = no result shown; [ ] = another dose, or the depositor's remark. Unless noted, calls follow the shape of the dose curve; as a rule, active = well fitted curve in the direction sought with a large enough effect; inconclusive = small, poorly fitted or top-dose-only effect, or another doubt; inactive = no such curve, though single readings can be large; an effect the other way counts as inactive or inconclusive.

SMILES | MBNL1 CUG block | IMPase Li cell | GoLoco inh red | Tb PFK inh-1 | NPSR antag | Tb PFK KinaseGlo | Tb PFK inh-2
O=C(c1cccs1)C1CN2CCC1CC2 (centres undefined) | . | . | . | . | . | / | /
CN=C=S | / | . | . | / | / | / | /
CCC(C)C(=O)c1c(O)c(C)c2oc3c(C)c(O)c(C(=O)C(C)CC)c(O)c3c2c1O (centres undefined) | / | . | . | / | / | / | /
CC[C@H](Oc1ccc(Cl)cc1)C(=O)OC1C[C@H]2CC[C@@H](C1)N2C (some centres undefined) | / | . | . | / | / | / | /
C=C(C)Cn1c(-c2cccc([N+](=O)[O-])c2)n[nH]c1=S | ? | . | . | . | . | / | /
O=C(O)C1C2CCC(O2)C1C(=O)Nc1cccc(Br)c1 (centres undefined) | . | / | / | . | / | / | /
O=C(C1CCN(S(=O)(=O)c2cccnc2)CC1)N1CCN(c2cccc(Cl)c2)CC1 | . | . | . | 21µM | . | ? | .
Fc1ccc(NC(=S)Nc2ccc(F)c(Cl)c2)cc1Cl | . | . | . | ? | ? | ? | .
Cc1nn(Cc2ccc(Cl)c(Cl)c2)c(C)c1NC(=O)c1cc(CC(C)C)on1 | . | . | . | 30µM | ? | 11µM | 12µM
CCOC(=O)c1ncc2[nH]c3ccc(OCc4ccccc4)cc3c2c1COC | / | . | . | / | / | / | /
O.O.[NH-]C1(C(=O)O)CCCC1.[NH-]C1(C(=O)O)CCCC1.[Ni+2] | / | . | .[14.2 µM] | / | / | / | /
CCOc1ccc2c(c1)c(C(C)=O)c(C)n2Cc1ccco1 | ? | . | . | . | . | / | /
O=C(NC(=S)Nc1ccccc1C(=O)O)c1ccc2ccccc2c1 | / | / | . | ? | .[7.67 µM] | . | ?
CNCC/C=C/c1cccnc1 | / | . | . | / | / | / | /
COc1cc(C2/C(=C(/O)c3ccc(F)cc3)C(=O)C(=O)N2CCCC(=O)O)ccc1O (centres undefined) | . | . | . | ? | . | 12µM | 21µM
COc1cc(CC(=O)Nc2nc(-c3ccccc3)c(C(C)=O)s2)cc(OC)c1OC | . | / | / | ? | / | ? | ?
Cc1cc(NC(=O)Nc2ccc(Cl)c(Cl)c2)n(-c2ccccc2)n1 | . | / | . | 19µM | ? | ? | .
CC1(C)CCC(C)(C)c2c1ccc(O)c2Cc1c(O)ccc2c1C(C)(C)CCC2(C)C | / | . | .[14.2 µM] | / | / | / | /
CN1CCN(c2ccc([N+](=O)[O-])cc2Cl)CC1 | ? | . | . | . | . | / | /
CN(C)C(=O)Nc1ccc(Cl)cc1 | / | . | . | / | / | / | /
NS(=O)(=O)c1ccc(NC(=S)NCc2ccc(F)cc2)cc1 | . | . | . | 24µM | . | 11µM | 24µM
NC(=O)Nc1ccc(Cl)cc1 | . | / | . | 21µM | . | 24µM | 30µM
c1ccc(-c2csc(-n3cnnn3)n2)cc1 | . | . | . | ? | .[7.67 µM] | ? | .
CSc1ccc(C(c2c(C)[nH][nH]c2=O)c2c(C)[nH][nH]c2=O)cc1 | ? | / | / | 15µM | / | ? | ?
O=C(c1cc2cc([N+](=O)[O-])ccc2oc1=O)n1cccn1 | ? | . | . | ? | . | . | .
SMILES | MBNL1 CUG block | IMPase Li cell | GoLoco inh red | Tb PFK inh-1 | NPSR antag | Tb PFK KinaseGlo | Tb PFK inh-2
O=C(O)CCN1C(=O)c2ccc(NC(=O)Cc3ccc(Cl)cc3)cc2C1=O | . | . | . | 19µM | . | ? | 27µM
O=C(NCNC(=O)N[C@H]1C(=O)NC(=O)N1CO)N[C@H]1C(=O)NC(=O)N1CO | / | . | . | / | / | / | /
CCn1c2ccccc2c2cc(NC(=O)CSc3nnc(C4CC4)n3Cc3ccco3)ccc21 | . | . | . | ? | . | ? | .
O=S1(=O)CCN(Cc2ccc(Cl)c(C(F)(F)F)c2)CC1 | . | . | . | ? | . | 24µM | ?
Cc1cc(C)nc(SCc2nnc(SCc3ccc([N+](=O)[O-])cc3)n2Cc2ccco2)n1 | ? | . | . | ? | . | 11µM | 15µM
Cn1cccc1-c1cccnc1 | / | . | . | / | / | / | /
Fc1cccc(NCc2ccoc2)c1 | . | . | . | ? | . | 12µM | 19µM
Cc1ccc(-c2nc3c(c(SCC(=O)Nc4cccc(C(=O)O)c4)n2)Cc2cccc(C)c2O3)cc1 | / | / | / | 1.7µM | / | 1.1µM | ?
O=C(Nc1cccc(F)c1)N1CC2(CCNCC2)C1 | / | . | . | / | / | / | /
O=C(Nc1ccncc1)Nc1ccc(F)c(Cl)c1 | . | . | . | ? | . | ? | ?
O=C1SC(SCc2ccccc2)=N/C1=C\c1ccc(C(=O)O)cc1 | . | . | . | ? | . | . | ?
O=C(Cc1ccc(Br)cc1)N/N=C/c1cccnc1 | . | / | / | 16.9µM | / | 13.5µM | ?
C#CCOS(=O)OC1CCCCC1Oc1ccc(C(C)(C)C)cc1 (centres undefined) | / | . | . | / | / | / | /
CC(=O)N1CC2CC(C1)c1cccc(=O)n1C2 (centres undefined) | / | . | . | / | / | / | /
c1csc(CN2CC[C@@]3(CCCNC3)C2)n1 | / | . | . | / | / | / | /
O=C(N/N=C\C=C\c1ccc2c(c1)OCO2)C1COc2ccccc2O1 (centres undefined) | . | . | . | 27µM | . | 17µM | 21µM
Oc1ccc([C@H](O)C2CCCCN2)cc1O (some centres undefined) | / | . | .[14.2 µM] | / | / | / | /
Nc1nnc(Cc2ccc(Cl)c(Cl)c2)s1 | . | . | . | 19µM | . | 7.57µM | 19µM
O=C(Nc1ccc(Cl)c(Cl)c1)O/N=C/c1ccncc1 | / | . | . | 8.49µM | . | ? | ?
COc1ccc(C(=O)OCC(=O)NCc2ccco2)cc1OC | . | . | . | ? | . | ? | ?
COc1ccc(C(=O)COC(=O)c2ccccc2O)c(OC)c1 | / | / | / | 6.7µM | / | . | .
O=C(c1ccccc1F)c1cn(Cc2ccccc2)c2ccccc12 | . | . | . | . | ? | / | /
S=C(S)N1CCCC1 | / | . | . | . | ? | / | /

Screening data from PubChem.
